Laboratory results reported in PubChem BioAssay (NCI).
About 83,000 compounds went through this panel and 20% of them were active in at least one assay; those are over-represented in the sample as a whole.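 Assay: single dose, 48 h. Readout: percent growth (0 = no net growth; negative = cell death). Active: <10.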 Activity calls are given as the source filed them.

test system: MDA-MB-468 breast; assay: NCI-60 one-dose screen, 48 h (100 = growth as untreated, 0 = no growth, -100 = all killed); details: 10 µM unless noted

Question: For `CCCc1n(Cc2ccc3ccccc3n2)cc[n+]1Cc1ccc2ccccc2n1`, which growth is on record?
Answer: -39.9% (active)

Question: `CCCN1CN2C(=O)N3CN(CCC)CN4C(=S)N(C1)C2C34` (centres undefined) was tested. Which growth did it give?
Answer: 107% (inactive)

Question: With `N#CC1=C(NC=O)Oc2c(ccc3ccccc23)C1c1ccccc1` (centres undefined) as the molecule, how does the growth read?
Answer: 12% (inactive)

Question: `C=C1C(=O)O[C@H]2[C@H]1CC/C(CNC(=O)/C=C/c1ccc(Br)cc1)=C\CC[C@@]1(C)O[C@@H]21` was tested. Which growth did it give?
Answer: -58.5% (active)

Question: `Cc1ccc2c(c1)C(C)Cc1c(ncnc1-n1cnc3ccccc31)N2C` (centres undefined) was tested. Which growth did it give?
Answer: 30.8% (inactive)

Question: For `C#Cc1cccc(Nc2nc3ccc([N+](=O)[O-])cc3nc2Nc2cccc(C#C)c2)c1`, which growth is on record?
Answer: -45.9% (active)

Question: For `COc1cc2c(cc1OC)[C@H](C(=O)O)[C@@H](c1ccc(OC(C)C)c(OC)c1)N(C)C2=O`, which growth is on record?
Answer: 105% (inactive)

Question: How did the growth turn out when `Nc1ccc(NC(=O)c2cccc(N)c2)cc1` was run?
Answer: 94.2% (inactive)

Question: How did the growth turn out when `Cc1cccc[n+]1C1c2ccccc2-c2ccccc21` was run?
Answer: 68.5% (inactive)

Question: How did the growth turn out when `COc1ccc(C2NCCc3c2[nH]c2ccccc32)cc1CN1CCN(c2ccc(F)cc2)CC1` (centres undefined) was run?
Answer: 49% (inactive)

Question: For `O=C1CSC(c2ccccc2O)N1c1nnc(Cn2ccnc2)o1` (centres undefined), which growth is on record?
Answer: 59.1% (inactive)

Question: With `C=C(C)[C@@H]1CC[C@]2(C(=O)NNC(=O)c3cccnc3)CC[C@]3(C)[C@H](CC[C@@H]4[C@@]5(C)CCCNC(C)(C)[C@@H]5CC[C@]43C)[C@@H]12` as the molecule, how does the growth read?
Answer: 79.8% (inactive)

Question: `Nc1ccc(-c2cc3c(Nc4ccc(Oc5cccc(C(F)(F)F)c5)c(Cl)c4)ncnc3s2)cc1` was tested. Which growth did it give?
Answer: -9.82% (active)

Question: How did the growth turn out when `Cc1ccc(C=C2C(Cl)=C(Cl)C(Cl)=C2Cl)cc1` was run?
Answer: -59.4% (active)

Question: For `O=C1c2ccccc2C2(c3ccc(O)cc3)c3ccccc3Oc3cccc1c32` (centres undefined), which growth is on record?
Answer: -8.79% (active)

Question: `CC1C(=O)CCCC1=O` was tested. Which growth did it give?
Answer: 122% (inactive)

Question: For `Cc1ccc(N=NC2C(=O)N(c3ccc(Cl)cc3)N(c3ccc(Cl)cc3)C2=O)cc1`, which growth is on record?
Answer: 107% (inactive)

Question: For `COc1cccc(-c2cc(-c3cc4ccccc4oc3=O)nc(N)n2)c1`, which growth is on record?
Answer: 92.7% (inactive)

Question: Which growth does the source give for `O=C1CSC(=S)N1CCc1ccc(O)cc1` here?
Answer: 40.5% (inactive)

Question: How did the growth turn out when `CC(C)(C)c1cc(C=Nc2cccc(C(F)(F)F)c2)c(O)c(C(C)(C)C)c1` was run?
Answer: 95.8% (inactive)

Question: How did the growth turn out when `O=C(NC(=S)Nc1ccccn1)c1ccccc1` was run?
Answer: 45.1% (inactive)

Question: `O=C(Nc1nonc1-c1ccccc1)c1ccc(C(F)(F)F)cc1` was tested. Which growth did it give?
Answer: 101% (inactive)

Question: For `CN(C)c1ncnc2c1ccn2C1OC(CO)C(O)C1O` (centres undefined), which growth is on record?
Answer: -64.3% (active)

Question: How did the growth turn out when `CC(O)CN(CC(C)O)N(CC(C)O)CC(C)O` (centres undefined) was run?
Answer: 105% (inactive)
